# In PubChem BioAssay (NCATS):
# Records with an inconclusive call do not appear. A number with no mark means an inactive call. The source made the active and inactive calls. The call rests on the fitted dose curve; in most records, active means well fitted curve in the direction sought with a large enough effect; inconclusive means small, poorly fitted or top-dose-only effect, or another doubt; inactive means no such curve, though single readings can be large; an effect the other way counts as inactive or inconclusive.
# Target: Rap guanine nucleotide exchange factor 4 (Homo sapiens) (UniProt Q8WZA2)
# Assay: Confirmatory qHTS for agonist of cAMP-regulated guanine nucleotide exchange factor 4 (EPAC2) (AID 1645884);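 further: nucleotide exchange releases bodipy-GDP from Rap1 and this lowers its fluorescence; nearly all actives have a fitted effect of over 65% in size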
# Details: EPAC2 GEF activity, Rap1B-BODIPY-GDP fluorescence; series mostly up to 154 µM; activation: at the top concentration
# On the % scale 0 is the no-effect control and ±100 the full control effect.
# Chain of Rap guanine nucleotide exchange factor 4 (Homo sapiens) (Q8WZA2 whole entry, looked up): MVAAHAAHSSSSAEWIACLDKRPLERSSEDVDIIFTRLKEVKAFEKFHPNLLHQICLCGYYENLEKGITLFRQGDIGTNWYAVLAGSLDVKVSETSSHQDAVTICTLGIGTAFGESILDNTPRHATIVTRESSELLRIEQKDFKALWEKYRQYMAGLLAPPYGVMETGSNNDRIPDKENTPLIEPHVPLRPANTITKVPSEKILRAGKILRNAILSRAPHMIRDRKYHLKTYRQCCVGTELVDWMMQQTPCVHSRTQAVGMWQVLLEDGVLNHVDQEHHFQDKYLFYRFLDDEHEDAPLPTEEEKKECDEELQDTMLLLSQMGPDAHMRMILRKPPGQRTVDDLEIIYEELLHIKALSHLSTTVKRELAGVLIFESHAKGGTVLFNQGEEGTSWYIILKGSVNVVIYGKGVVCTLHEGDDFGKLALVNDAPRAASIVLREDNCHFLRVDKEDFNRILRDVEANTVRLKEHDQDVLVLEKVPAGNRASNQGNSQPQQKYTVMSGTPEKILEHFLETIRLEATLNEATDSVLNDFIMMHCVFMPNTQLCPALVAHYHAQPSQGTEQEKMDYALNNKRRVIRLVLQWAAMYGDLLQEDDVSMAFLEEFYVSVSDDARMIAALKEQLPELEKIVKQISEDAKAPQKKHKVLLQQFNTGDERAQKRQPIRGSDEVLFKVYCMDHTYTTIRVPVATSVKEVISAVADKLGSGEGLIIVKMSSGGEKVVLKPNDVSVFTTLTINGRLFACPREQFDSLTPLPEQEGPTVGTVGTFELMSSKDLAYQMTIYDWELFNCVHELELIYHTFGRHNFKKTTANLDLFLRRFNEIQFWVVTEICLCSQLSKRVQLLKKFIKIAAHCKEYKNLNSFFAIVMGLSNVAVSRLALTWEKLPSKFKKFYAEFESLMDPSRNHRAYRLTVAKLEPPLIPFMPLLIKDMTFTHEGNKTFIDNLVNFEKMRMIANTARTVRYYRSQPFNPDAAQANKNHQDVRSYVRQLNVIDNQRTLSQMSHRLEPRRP
row,SMILES,activation
1,CCCCN(Cc1ccc(C(=O)N[C@H](C(=O)O)C(C)C)cc1)C(=O)C(c1ccccc1)c1ccccc1,"8.93% [at 17.1 µM, percent relative to cAMP agonist control]"
2,CN(C)CCNC(=O)c1cccc(-c2cnc3c(NC=O)cc(-c4cccc(C(F)(F)F)c4)cn23)c1,0%
3,C=CCn1c(N)c(S(=O)(=O)c2cccs2)c2nc3ccccc3nc21,0%
4,CCOC(=O)c1cc2c(=O)n3ccccc3nc2n(Cc2ccco2)c1=NC(=O)c1ccc(Br)cc1,"-12.7% [at 83.8 µM, percent relative to cAMP agonist control]"
5,COc1ccc(OC)c2c(/C=C/c3c(C)[nH]c4ccccc34)ccnc12,-1.64%
6,CC(c1ccc(N(C)C)cc1)c1ccnc2ccccc12 (stereo unspecified),18.6%
7,C/C(CC(=O)Nc1ccc2ccccc2c1)=N\NC(=O)c1cnccn1,2.31%
8,C1=Cc2ccccc2/C1=C\c1ccc2c(c1)OCO2,4.46%
9,c1ccc2c(N3CCCCCC3)nc(CN3CCCCC3c3nccs3)nc2c1 (stereo unspecified),5.62%
10,COc1ccc(Cl)cc1N(C)C(=O)Cc1noc2ccc(C)cc12,"-14.3% [at 83.8 µM, percent relative to cAMP agonist control]"
11,C#C[C@]1(OC(C)=O)CCC2C3CCC4=CC(=O)CC[C@@H]4C3CC[C@@]21C (stereo partly specified),3.15%
12,COCCN(CCOC)c1nc(-c2ccccc2)nc2ccccc12,14%
13,COc1cc(CCN(C(=O)c2cccc(S(C)(=O)=O)c2)C(CCc2ccccc2)c2nc3ccccc3[nH]2)cc(OC)c1 (stereo unspecified),8.58%
14,CC(C)C[C@@H](COc1ccccc1)N1CCN(Cc2ccccc2)CCC1=O,4.45%
15,COc1cccc(CN(C)C(=O)c2cnn(-c3ncc4c(n3)-c3ccccc3CCC4)c2C)c1,1.34%
16,CCN(CCn1cccn1)Cc1c(C(=O)N2CCCCCCC2)nc2ccc(Cl)cn12,2%
17,CC[C@H]1c2[nH]c3ccc(C(C)C)cc3c2[C@@H]2CCN3C(=O)CCC[C@H]1[C@H]23,-4.56%
18,CC(=O)Nc1ccc(SC[C@H](C)CN2CC[C@H](C(C)(C)C)CCC2=O)cc1,16.9%
19,COc1ccc(C2CN=NC23CCc2ccccc2C3=O)cc1 (stereo unspecified),12.3%
20,Cc1cccc(C)c1OCC(=O)N(Cc1ccco1)Cc1ccco1,"29.4% [at 83.8 µM, percent relative to cAMP agonist control]"

row,SMILES,activation
1,CCCCN(C(=O)c1cccc2c(=O)c(C)c(-c3ccccc3)oc12)c1ccccc1,"8.49% [at 17.1 µM, percent relative to cAMP agonist control]"
2,Cc1c(C(=O)N2c3ccccc3CC2C)oc2ccccc12 (stereo unspecified),8.63%
3,NC(=O)Nc1ccc(/C=C2\C=Cc3ccccc32)cc1,5.36%
4,Cc1[nH]c2ccccc2c1/C=C/c1ccnc2ccccc12,1.84%
5,COc1cc2c3nnc(-c4ccccc4)c-3cn(Cc3ccc(F)cc3)c2cc1OC,3.13%
6,Cc1cc(-c2cc(F)cc3c2OC(CNC(=O)CCn2cncn2)C3)ccc1F (stereo unspecified),-4.03%
7,CCCCOC(=O)Nc1ccc(S(=O)(=O)Nc2nccs2)cc1,0%
8,COc1ccc(S(=O)(=O)N2CCCCCC2)cc1C(=O)N1CCCC(C(F)(F)F)C1 (stereo unspecified),"2.27% [at 17.1 µM, percent relative to cAMP agonist control]"
9,C=CCOc1ccc(Br)cc1/C=C1/SC(=Nc2ccc(C(=O)O)cc2)NC1=O,11.5%
10,O=C(C[n+]1cccc2cc(Cl)ccc21)c1ccc(Br)cc1,17%
11,CCCCN(C(=O)CSc1n[nH]c(-c2ccc(C)cc2)n1)c1c(N)n(CCCC)c(=O)[nH]c1=O,14.8%
12,O=c1c2ccccc2oc2ccc(Oc3ccccc3)cc12,13.4%
13,Cc1ccc(C)c(N2CCN(C(=O)CCc3nc(-c4ccc(Cl)cc4)no3)CC2)c1,-2.07%
14,COc1cc(-c2noc(C)c2-c2ccc3[nH]ccc3c2)cc(OC)c1OC,7.88%
15,COc1cc(/C=N/NC(=O)c2ccccc2)ccc1O,9.89%
16,COc1cccc(OC)c1C(=O)Nc1ccccc1Sc1ccccc1,-12.3%
17,Cn1cccc1-c1cc(C(=O)N/N=C/c2ccc(F)cc2)[nH]n1,"-2.5% [at 17.1 µM, percent relative to cAMP agonist control]"
18,Cc1cc(N(C)C)cc(C)c1/C=C/c1ccnc2ccccc12,31.8%
19,COc1ccc(C(=O)c2ccc(Br)cc2)c2ccccc12,9.85%
20,CC1Sc2ccc(C(=O)OCc3ccccc3Cl)cc2NC1=O (stereo unspecified),1.16%

# Target: Rap guanine nucleotide exchange factor 4 (Homo sapiens) (UniProt Q8WZA2)
# Assay: Confirmatory qHTS for antagonist of cAMP-regulated guanine nucleotide exchange factor 4 (EPAC2) (AID 1645885); further: nearly all actives have a fitted effect of over 25% in size; further: potency means the concentration at half of the fitted maximal effect
# Details: EPAC2 Rap1B-BODIPY-GDP exchange fluorescence, biochemical; series mostly up to 12.7 µM; activity change, negative = inhibition: at the top concentration
SMILES,"activity change, negative = inhibition",outcome,Potency
CCCCN(Cc1ccc(C(=O)N[C@H](C(=O)O)C(C)C)cc1)C(=O)C(c1ccccc1)c1ccccc1,-3.65%,–,–
CN(C)CCNC(=O)c1cccc(-c2cnc3c(NC=O)cc(-c4cccc(C(F)(F)F)c4)cn23)c1,–,inactive,–
CCOC(=O)c1cc2c(=O)n3ccccc3nc2n(Cc2ccco2)c1=NC(=O)c1ccc(Br)cc1,–,inactive [at 12.7 µM],–
COc1ccc(OC)c2c(/C=C/c3c(C)[nH]c4ccccc34)ccnc12,-11.2% [at 114 µM],–,–
CC(c1ccc(N(C)C)cc1)c1ccnc2ccccc12 (stereo unspecified),-15.3% [at 114 µM],–,–
C/C(CC(=O)Nc1ccc2ccccc2c1)=N\NC(=O)c1cnccn1,-6.32% [at 114 µM],–,–
C1=Cc2ccccc2/C1=C\c1ccc2c(c1)OCO2,-24.1% [at 114 µM],–,–
c1ccc2c(N3CCCCCC3)nc(CN3CCCCC3c3nccs3)nc2c1 (stereo unspecified),–,–,13.9 µM (active)
COc1ccc(Cl)cc1N(C)C(=O)Cc1noc2ccc(C)cc12,-2.2%,–,–
C#C[C@]1(OC(C)=O)CCC2C3CCC4=CC(=O)CC[C@@H]4C3CC[C@@]21C (stereo partly specified),–,–,39.3 µM (active)
COc1cc(CCN(C(=O)c2cccc(S(C)(=O)=O)c2)C(CCc2ccccc2)c2nc3ccccc3[nH]2)cc(OC)c1 (stereo unspecified),-19.4% [at 114 µM],–,–
CC(C)C[C@@H](COc1ccccc1)N1CCN(Cc2ccccc2)CCC1=O,–,–,62.2 µM (active)
CCN(CCn1cccn1)Cc1c(C(=O)N2CCCCCCC2)nc2ccc(Cl)cn12,-14.9% [at 114 µM],–,–
CC[C@H]1c2[nH]c3ccc(C(C)C)cc3c2[C@@H]2CCN3C(=O)CCC[C@H]1[C@H]23,-9.81% [at 114 µM],–,–
CC(=O)Nc1ccc(SC[C@H](C)CN2CC[C@H](C(C)(C)C)CCC2=O)cc1,–,–,44.1 µM (active)
Cc1cccc(C)c1OCC(=O)N(Cc1ccco1)Cc1ccco1,-3%,–,–

SMILES,"activity change, negative = inhibition",outcome,Potency
CCCCN(C(=O)c1cccc2c(=O)c(C)c(-c3ccccc3)oc12)c1ccccc1,-20.1%,–,–
Cc1c(C(=O)N2c3ccccc3CC2C)oc2ccccc12 (stereo unspecified),–,inactive,–
NC(=O)Nc1ccc(/C=C2\C=Cc3ccccc32)cc1,–,–,44.1 µM (active)
Cc1[nH]c2ccccc2c1/C=C/c1ccnc2ccccc12,-12.2% [at 114 µM],–,–
COc1cc2c3nnc(-c4ccccc4)c-3cn(Cc3ccc(F)cc3)c2cc1OC,–,inactive,–
Cc1cc(-c2cc(F)cc3c2OC(CNC(=O)CCn2cncn2)C3)ccc1F (stereo unspecified),-14.8% [at 114 µM],–,–
COc1ccc(S(=O)(=O)N2CCCCCC2)cc1C(=O)N1CCCC(C(F)(F)F)C1 (stereo unspecified),2.63%,–,–
O=C(C[n+]1cccc2cc(Cl)ccc21)c1ccc(Br)cc1,-16.7% [at 114 µM],–,–
CCCCN(C(=O)CSc1n[nH]c(-c2ccc(C)cc2)n1)c1c(N)n(CCCC)c(=O)[nH]c1=O,-10.1% [at 114 µM],–,–
Cc1ccc(C)c(N2CCN(C(=O)CCc3nc(-c4ccc(Cl)cc4)no3)CC2)c1,-27.4% [at 114 µM],–,–
COc1cc(/C=N/NC(=O)c2ccccc2)ccc1O,-1.26% [at 114 µM],–,–
COc1cccc(OC)c1C(=O)Nc1ccccc1Sc1ccccc1,–,inactive,–
Cn1cccc1-c1cc(C(=O)N/N=C/c2ccc(F)cc2)[nH]n1,-8.67%,–,–
Cc1cc(N(C)C)cc(C)c1/C=C/c1ccnc2ccccc12,–,–,13.9 µM (active)
CC1Sc2ccc(C(=O)OCc3ccccc3Cl)cc2NC1=O (stereo unspecified),-19.5% [at 114 µM],–,–
